# From PubChem BioAssay (NCATS)
# Records with an inconclusive call do not appear. Where a call stands in place of a potency, no number is given. The source made the active and inactive calls. Unless noted, calls come from the whole dose curve; as a rule, active = well fitted curve in the direction sought with a large enough effect; inconclusive = small, poorly fitted or top-dose-only effect, or another doubt; inactive = no such curve, though single readings can be large; an effect the other way counts as inactive or inconclusive.
# Key:
# [1] = OV-SAHO Cancer Cell Toxicity qHTS against the NCATS CANVASS Library (AID 1347348); note: nearly all actives have a fitted effect of over 55% in size; note: potency is the fitted concentration of half-maximal effect; for activity change, negative = cytotoxicity: series mostly up to about 38 µM
# How it was run: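 Cells were seeded at 1000 per well, allowed 4 h at 37 degrees C/5% CO2, then pin-treated with an 11-point compound series. After 72 h, viability was read as CellTiter-Glo luminescence following 15min at room temperature.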
# [2] = A2780 Cisplatin Sensitive Ovarian Cancer Cell Toxicity qHTS against the NCATS CANVASS Library (AID 1347353); note: nearly all actives have a fitted effect of over 60% in size; note: potency is the fitted concentration of half-maximal effect; for activity change, negative = cytotoxicity: series mostly up to about 46 µM
# How it was run: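 A2780 cells, 750/well, settled 4 h at 37 °C, then treated with an 11-point compound series for 72 h. Viability was read as ATPLite luminescence after 10 min at room temperature, with bortezomib as control.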
# [3] = qHTS assay for small molecule disruptors of mitochondrial membrane potential screened against the NCATS CANVASS Library (AID 1347389); note: nearly all actives have a fitted effect of over 60% in size; note: potency is the fitted concentration of half-maximal effect
# How it was run: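 HepG2 cells (2,000/well) plated overnight, then exposed to compounds in 11-point qHTS series for 1 h at 37C before 30 min Mito-MPS dye; depolarization read as fall in red aggregate (590 nm) to green monomer (535 nm) fluorescence.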
# [4] = qHTS for activators of Nrf2/ARE signaling pathway screened against the NCATS CANVASS Library (AID 1347391); note: nearly all actives have a fitted effect of over 60% in size; note: potency is the fitted concentration of half-maximal effect
# How it was run: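 ARE-bla HepG2 beta-lactamase reporter cells exposed to compounds for 16 h at 37C; CCF4 substrate 2 h, fluorescence at ex 405 nm, em 460/530 nm. Viability by CellTiter-Glo luminescence.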
# [5] = Viability qHTS for inhibitors of the SERCaMP assay screened against the NCATS CANVASS Library (AID 1347400); note: nearly all actives have a fitted effect of over 70% in size; note: potency is the fitted concentration of half-maximal effect; for activity change, negative = cytotoxicity: series mostly up to about 92 µM
# How it was run: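 SH-SY5Y-GLuc SERCaMP MJH297-derived cells, 1000/well, plated 4 h, then exposed to compounds in an 11-point qHTS series for 48 h at 37C. Viability read as CellTiter-Glo luminescence.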
# [6] = system: Zika virus NS2B-NS3 protease (linked); experiment: 384 well plate NINDS AMC confirmatory qHTS for Zika virus inhibitors (AID 1347163); note: potency is the fitted concentration of half-maximal effect; nearly all actives have a fitted effect of over 50% in size
# How it was run: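 Linked NS2B-NS3 protease (final 5 nM, 30 nM or 60 nM) was preincubated with compounds (final up to 1 mM) for ~15 minutes. Ac-VKTGKR-AMC substrate (final 30 microM) then reacted for 25 minutes at room temperature in the dark. Fluorescence (ex 355/em 460 nm) was normalized to no-enzyme and no-inhibitor controls.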
# [7] = system: Zika virus NS2B-NS3 protease (linked construct); experiment: 384 well plate NINDS Rhodamine confirmatory qHTS for Zika virus inhibitors (AID 1347164);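 note: fluorescence from protease cleavage of Ac-LKRR-rhodamine 110 substrate; top concentration of the series differs between compounds; nearly all actives have a fitted effect of over 65% in size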
# How it was run: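 Linked NS2B-NS3 protease (final 5, 30 or 60 nM) preincubated ~15 minutes with compounds, then 10 microM Ac-LKRR-Rhodamine 110 added. Fluorescence (485/538 nm) read after 25 minutes at room temperature, normalized to no-enzyme and no-inhibitor controls.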
# [8] = system: Zika virus NS2B-NS3 protease (linked construct); experiment: Primary screen NINDS Rhodamine qHTS for Zika virus inhibitors (AID 1347160); note: nearly all actives have a fitted effect of over 55% in size; note: potency is the fitted concentration of half-maximal effect
# How it was run: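 Purified NS2B-NS3 protease with the NS2B hydrophilic domain joined by a flexible linker (25 nM) in 10 mM Tris-HCl pH 8.0, 0.01% Tween 20, preincubated 15 min at RT with compound; Rhodamine110 peptide substrate 1.5 µM; fluorescence change over 15 min; 4-parameter Hill fit.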
# [9] = Vero-766 cells viability qHTS against the NCATS CANVASS Library: Counterscreen for Zika virus inhibition assay (AID 1347394); note: nearly all actives have a fitted effect of over 60% in size; note: potency is the fitted concentration of half-maximal effect; for activity change, negative = cytotoxic: series mostly up to about 46 µM
# How it was run: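 Vero 766 cells (1000/well), without Zika virus, were exposed to compounds for 72 h at 37C. Viability was measured by CellTiter Glo luminescence. Media-only wells served as 100% inhibition.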
# [10] = qHTS for Antimalaria activity screened against the NCATS CANVASS Library (AID 1347380); note: nearly all actives have a fitted effect of over 40% in size; note: potency is the fitted concentration of half-maximal effect
# How it was run: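 Red blood cells infected with P. falciparum Dd2 (2.5% hematocrit final, 0.3% parasitemia) were exposed to compounds in an 11-point qHTS series for 72 hr at 37C under 5% O2 and 5% CO2. Lysis buffer with SYBR Green was then added for 18 hr, and fluorescence was read at 485/535 nm.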
# [11] = qHTS for Activators of p53 Stress Response Pathway screened against the NCATS CANVASS Library (AID 1347388)
# How it was run: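 Beta-lactamase reporter driven by p53 response elements in HCT-116 cells, read as the 460 nm/530 nm emission ratio after CCF4 loading, following 16 h of exposure to an 11-point series. Cell viability was measured in the same wells by CellTiter-Glo luminescence.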
# [12] = Confirmatory screen NINDS Rhodamine qHTS for Zika virus inhibitors (AID 1347161); note: nearly all actives have a fitted effect of over 60% in size; note: potency is the fitted concentration of half-maximal effect
# How it was run: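 Enzyme (25 nM, linked NS2B-NS3) was preincubated 15 min with compound in 10 mM Tris-HCl pH 8.0, 0.01% Tween 20. Rhodamine110 substrate (1.5 microM) was then added and fluorescence read at start and after 15 min.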
# [13] = NCATS anti-infectives library activity on the primary C. elegans qHTS viability assay (AID 1745855; calls by dose curve)
# How it was run: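 Viability read-out is GFP fluorescence of PE254-GFP-FLuc C. elegans, measured by laser cytometry (488 nm) at day 0, 3 and 7. Ten L1 worms per well were incubated 7 days at 21 °C with compounds and bacterial capsules in S medium.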
# [14] = molecular target: Glutathione peroxidase 1 (Homo sapiens) (UniProt P07203); experiment: Primary qHTS Assay for Inhibitors of Recombinant Selenoprotein Glutathione Peroxidase 1 (GPX1) (AID 1845191); note: nearly all actives have a fitted effect of over 65% in size
# How it was run: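 10 nM GPX1 + cpd, 30 min RT; start w/ 1 mM GSH, 0.5 mM cumene hydroperoxide, 0.5 mM NADPH, 100 nM GR, 0.01% BSA; buffer 50 mM Tris-HCl pH 7.5, 2 mM EDTA, 150 mM NaCl; Fl 340/450, 0 & 15 min.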
# [15] = qHTS drug screen for cell cycle checkpoint inhibitors in PARPi-resistant BRCA-mutant ovarian cancer cell lines. (AID 1963452; calls by dose curve); settings: PEO1/OlaR viability, CellTiter-Glo luminescence, 96 h, stronger effect = lower value
# How it was run: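 PEO1, PEO4 and PEO1/OlaR ovarian cancer cells, 600 per well, exposed 96 h at 37C to a dilution series. Viability read by CellTiter-Glo luminescence, normalized to DMSO and empty wells; activity summarized as Z-AUC.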
# [16] = molecular target: Cytochrome P450 3A4 (Homo sapiens) (UniProt P08684); experiment: qHTS Assay for Activators of Cytochrome P450 3A4 (AID 885); note: nearly all actives have a fitted effect of over 65% in size
# How it was run: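 Human CYP3A4 (20 nM) with Luciferin-PPXE at 25 uM (its KM) in 200 mM KPO4; 10 min compound preincubation, then NADPH regeneration and 60 min reaction at RT. Luciferin read by luminescence; normalized to 57 uM ketoconazole full inhibition.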
# [17] = Confirmation and Secondary Assay for Modulators of Hemoglobin Beta Chain Splicing at IVS2 654 locus (AID 910);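 note: HeLa cells stably carrying EGFP split by mutant beta-globin IVS2-654 intron; per-well total GFP intensity by laser scanning cytometry after 2-day treatment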
# How it was run: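 Readout: per-well total peak green fluorescence (488 nm ex, 500–520 nm em) from objects 5–250 µm, reflecting correct splicing of an EGFP-654 reporter. Compounds were applied for 2 days at 37 °C to overnight-plated HeLa EGFP-654 cells; controls were DMSO and 500 nM IVS2-654 PNA.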
# [18] = Confirmation and Secondary Assay for Modulators of Hemoglobin Beta Chain Splicing at IVS2 705 locus (AID 930);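 note: HeLa cells stably expressing the EGFP-705 splicing reporter; series mostly up to about 46 µM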
# How it was run: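 HeLa cells stably carrying EGFP interrupted by mutant beta-globin IVS2-705 intron (CMV-driven) were seeded at 500 cells/well, treated next day with compound for 2 days at 37C; corrected splicing restores EGFP, read as total peak GFP intensity per well.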
# Chain of Cytochrome P450 3A4 (Homo sapiens) (P08684 whole entry, looked up): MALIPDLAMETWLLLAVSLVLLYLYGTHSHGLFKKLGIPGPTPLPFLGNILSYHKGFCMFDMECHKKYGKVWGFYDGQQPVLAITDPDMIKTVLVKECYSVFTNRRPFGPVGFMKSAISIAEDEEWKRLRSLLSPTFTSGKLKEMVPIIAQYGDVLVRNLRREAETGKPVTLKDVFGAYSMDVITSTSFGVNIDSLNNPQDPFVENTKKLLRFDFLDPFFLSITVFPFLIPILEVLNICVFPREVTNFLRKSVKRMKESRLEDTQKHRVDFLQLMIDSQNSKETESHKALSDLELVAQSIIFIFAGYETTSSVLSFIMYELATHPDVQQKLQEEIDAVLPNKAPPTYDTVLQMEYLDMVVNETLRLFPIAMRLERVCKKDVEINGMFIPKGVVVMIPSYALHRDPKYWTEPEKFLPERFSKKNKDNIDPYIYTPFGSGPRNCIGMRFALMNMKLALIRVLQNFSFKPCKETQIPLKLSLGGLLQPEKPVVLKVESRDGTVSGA
# Chain of Glutathione peroxidase 1 (Homo sapiens) (P07203 whole entry, looked up): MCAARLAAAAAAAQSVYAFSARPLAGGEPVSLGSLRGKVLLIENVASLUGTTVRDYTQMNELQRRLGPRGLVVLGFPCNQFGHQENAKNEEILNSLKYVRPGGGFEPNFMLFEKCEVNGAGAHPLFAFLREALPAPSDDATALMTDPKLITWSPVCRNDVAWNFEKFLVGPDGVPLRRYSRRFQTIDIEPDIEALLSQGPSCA
compound,measurement,setting,value
O=Cc1ccc2n1C[C@]1(OC2)O[C@H](CO)[C@@H](O)[C@@H]1O,Potency,[1],inactive
same,Potency,[2],inactive
same,Potency,[3],inactive
same,Potency,[4],inactive
same,Potency,[5],inactive
CC1c2cccc(O)c2C(O)=C2C(=O)C3(O)C(O)=C(C(N)=O)C(=O)C(N(C)C)C3C(O)C21 (configuration not stated),Potency,[6],282 µM (active)
same,Potency,[7],inactive
C/C(=C\[C@H](C)C(=O)/C=C/CC1CC(=O)NC(=O)C1)[C@@H]1OC(=O)/C=C/CC/C=C/C[C@@H](O)[C@@H]1C,Potency,[8],31.1 µM (active)
same,Potency,[2],1.18 µM (active)
same,Potency,[9],inactive
same,Potency,[5],17 µM (active)
CO[C@H]1/C=C/CCCCC(=O)O[C@@H](/C(C)=C/[C@H](C)C(=O)C[C@H](O)CC2CC(=O)NC(=O)C2)[C@@H](C)C1,Potency,[8],49.3 µM (active)
same,Potency,[2],4.69 µM (active)
same,Potency,[10],9.41 µM (active)
same,Potency,[3],inactive
same,Potency,[4],16.6 µM (active)
COC(=O)c1cc2cc3c(c(O)c2c(=O)o1)OC1(CC3)CC2=C(O1)C(=O)c1c(O)c(OC)cc(OC)c1C2=O (configuration not stated),Potency,[8],2.47 µM (active)
same,Potency,[10],inactive
same,Potency,[3],3.31 µM (active)
same,Potency,[4],10.5 µM (active)
same,Potency,[9],26.3 µM (active)
CCCc1c2c([nH]c(=O)c1C)C(=O)c1[nH]c(=O)c(C)c(CCC)c1C2=O,Potency,[8],34.9 µM (active)
same,Potency,[2],14.8 µM (active)
same,Potency,[10],11.8 µM (active)
O=Cc1ccc2n1C[C@]1(C[C@H](O)[C@@H](CO)O1)OC2,Potency,[1],inactive
same,Potency,[2],inactive
same,Potency,[10],inactive
same,Potency,[11],inactive
same,Potency,[9],inactive
same,Potency,[5],inactive
C/C1=C/[C@@H](C)[C@H](O)[C@@H](O)/C=C/CC/C=C/C(=O)O[C@@H]1[C@H](C)C(=O)/C=C/CC1CC(=O)NC(=O)C1,Potency,[8],inactive
same,Potency,[2],13.2 µM (active)
same,Potency,[10],inactive
same,Potency,[11],inactive
same,Potency,[3],inactive
same,Potency,[9],inactive
same,Potency,[5],3.03 µM (active)
CO/C=C/C(=O)c1cc2cnc3c(N)cc(=NC(=O)C(C)C)c([nH]1)c23,Potency,[8],17.5 µM (active)
same,Potency,[1],0.0375 µM (active)
same,Potency,[10],inactive
same,Potency,[9],0.524 µM (active)
CCC(=O)N[C@@H](C[C@H](C)C(Cl)(Cl)Cl)C(=O)N1C(=O)C=C(OC)[C@@H]1C[C@H](C)CCl,Potency,[8],inactive
same,Potency,[10],inactive
same,Potency,[9],inactive
COc1c(O)cc2c(c1O)C(=O)c1c(coc1C)C2=O,Potency,[8],9.84 µM (active)
same,Potency,[3],10.5 µM (active)
same,Potency,[9],inactive
COC(=O)C1=C[C@]23C[C@@H](C)CC[C@@H]2[C@@]2(C)CC[C@@H](C(C)C)[C@@](O)(O3)[C@@H]12,Potency,[8],44 µM (active)
same,Potency,[3],inactive
CN(C)c1cc(NC(=O)CNC(C)(C)C)c(O)c2c1C[C@H]1C[C@H]3[C@H](N(C)C)C(=O)C(C(N)=O)=C(O)[C@]3(O)C(=O)C1=C2O,Potency,[12],1.97 µM (active)
same,Potency,[13],inactive
same,Potency,[14],inactive
same,Z-AUC,[15],1.31 (inactive)
same,Z-AUC,[15]; measured here: PEO1 parental Z-AUC,1.13
same,Z-AUC,[15]; measured here: PEO4 Z-AUC,1.05
O=C1CC(c2ccc(O)cc2)Oc2cc(O)cc(O)c21 (configuration not stated),Potency,[16],inactive
same,outcome,[17],inactive
same,outcome,[18],inactive
same,Potency,[1],inactive
same,Potency,[2],inactive
same,Potency,[4],inactive
same,Potency,[5],inactive
COc1ccc([C@@H]2CC(=O)c3c(cc(O)c(C/C=C(\C)CCC=C(C)C)c3O)O2)cc1,Potency,[8],7.2 µM (active)
same,"activity change, negative = cytotoxicity",[1],-12.7% [at 7.64 µM] (inactive)
same,Potency,[3],3.84 µM (active)
same,"activity change, negative = cytotoxic",[9],-18.7% [at 9.19 µM] (inactive)
CCOC(=O)c1ccc(CN(Cc2ccc(Br)cc2)S(=O)(=O)c2cccc(C(F)(F)F)c2)cc1,Potency,[12],inactive
C=C1C[C@]23C=CC(=O)[C@@](C)(CCCC(C)C(=O)N[C@@H](CO)C(=O)O)[C@@H]2C[C@@H]1CC3 (some centres not stated),Potency,[1],inactive
same,Potency,[10],inactive
same,Potency,[11],inactive
same,Potency,[4],inactive
same,Potency,[9],inactive
same,Potency,[5],inactive
CN1CC[C@@]23c4ccccc4N[C@@H]1[C@@]21CCN(C)[C@@H]3Nc2ccccc21,Potency,[1],inactive
same,Potency,[10],0.0075 µM (active)
same,Potency,[11],inactive
same,Potency,[3],inactive
same,Potency,[4],inactive
same,Potency,[5],inactive
COc1c(O)cc(O)c2c(=O)cc(-c3ccccc3)oc12,Potency,[1],inactive
same,Potency,[10],inactive
same,Potency,[5],inactive
COc1cc2ccc(=O)oc2c(O)c1O[C@@H]1O[C@H](CO)[C@@H](O)[C@H](O)[C@H]1O,Potency,[2],inactive
same,Potency,[11],inactive
same,Potency,[5],inactive
CO[C@@H](C[C@@H](C)[C@@H](O)/C=C/C=C/CNC(=O)C(C)(C)[C@H](O)\C(C)=C/C=C\C=C\Cc1cnco1)[C@]1(O)[C@@H](C)C(=O)N(C)[C@@]12COC2=O,Potency,[11],inactive
same,Potency,[4],inactive
same,Potency,[5],inactive
C[C@@]1(CCC(=O)Nc2c(O)ccc(C(=O)O)c2O)C(=O)C=C[C@]23C[C@H]4C[C@H](O[C@@]4(C)C2)C31 (some centres not stated),Potency,[2],inactive
same,Potency,[11],inactive
same,Potency,[3],inactive
same,Potency,[4],inactive
same,Potency,[9],inactive
same,Potency,[5],inactive
COc1ccc(-c2oc3cc(OC)cc(OC)c3c(=O)c2O)cc1,Potency,[1],inactive
same,Potency,[4],inactive
same,Potency,[9],inactive
C[C@@]12C[C@@H](C[C@@H]3C(=O)O[C@@H](c4ccoc4)[C@H](OC(=O)c4ccccc4)[C@@H]31)OC2=O,Potency,[2],inactive
same,Potency,[10],inactive
same,Potency,[11],inactive
same,Potency,[3],inactive
same,Potency,[4],inactive
